# Assay results: PubChem BioAssay (NCI)
# The panel holds about 79,000 compounds, 15% with a hit somewhere; the sample as a whole holds those more often. A number with no mark means an inactive call. Calls of active or inactive are those of the source. Rule as the data show it: active = growth inhibition above about 70%; inactive = the rest.
# Key:
# [1] = NCI Yeast Anticancer Drug Screen. Data for the rad50 strain (AID 155);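 also: 0% = growth of vehicle-only cultures of the same strain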; conditions: S. cerevisiae rad50 strain growth inhibition, hits give high values
# In short: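 Cells are treated with compound, grown, and their growth is then scored against vehicle-only cultures of the same repair-deficient yeast strain.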
# [2] = NCI Yeast Anticancer Drug Screen. Data for the mec2-1 strain (AID 157); conditions: S. cerevisiae mec2-1 strain, hits give high values
# In short: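 Strain: mec2-1 (DNA repair/cell cycle alteration). Compound exposure, then growth measured; inhibition expressed relative to vehicle.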
# [3] = NCI Yeast Anticancer Drug Screen. Data for the sgs1 mgt1 strain (AID 161);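 also: 0% = growth of cultures given vehicle only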; conditions: S. cerevisiae sgs1 mgt1 strain, hits give high values
# In short: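 Mutant yeast exposed to compound; growth scored against vehicle-only wells.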
# [4] = NCI Yeast Anticancer Drug Screen. Data for the cln2 rad14 strain (AID 165);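 also: 0% = growth equal to vehicle treated cultures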; conditions: S. cerevisiae cln2 rad14 strain, hits give high values
# In short: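 Compounds are applied to the cln2 rad14 yeast strain, and growth is then compared with that of vehicle-treated cultures to give inhibition.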
# [5] = NCI Yeast Anticancer Drug Screen. Data for the bub3 strain (AID 167); conditions: S. cerevisiae bub3 mutant strain, hits give high values
# In short: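 Part of a panel of yeast mutants defective in DNA damage repair or cell cycle regulation. Each strain is grown with compound, and inhibition is calculated relative to solvent-treated cultures.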
# [6] = NCI Yeast Anticancer Drug Screen. Data for the mlh1 rad18 strain (AID 175); conditions: S. cerevisiae mlh1 rad18 strain growth inhibition, hits give high values
# In short: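 Read-out is yeast growth inhibition, calculated against vehicle-only controls. The compound was applied to a strain engineered with DNA damage repair alterations.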
# [7] = at 5.0 µM (retest, dose inferred, filed as 0.5)
# [8] = at 50.0 µM (retest, dose inferred, filed as 5.0)
Structure (SMILES),"growth inhibition [1, 7]","growth inhibition [1, 8]",growth inhibition ([1]; at 50.0 µM),"growth inhibition [2, 7]","growth inhibition [2, 8]",growth inhibition ([2]; at 50.0 µM),"growth inhibition [3, 7]","growth inhibition [3, 8]",growth inhibition ([3]; at 50.0 µM),"growth inhibition [4, 7]","growth inhibition [4, 8]",growth inhibition ([4]; at 50.0 µM),"growth inhibition [5, 7]","growth inhibition [5, 8]",growth inhibition ([5]; at 50.0 µM),"growth inhibition [6, 7]","growth inhibition [6, 8]",growth inhibition ([6]; at 50.0 µM)
C=CC1(c2ccc(-c3ccccc3)cc2)OCCO1,1%,14%,51.3%,2%,6%,41.5%,-4%,-10%,74.4% (active),19%,8%,7.15%,-22%,-6%,64.1%,-17%,0%,49.5%
Oc1ccc(COCCBr)c2cccnc12,8%,98% (active),98.8% (active),-2%,99% (active),99.5% (active),4%,99% (active),99.2% (active),8%,98% (active),98.5% (active),1%,98% (active),99.2% (active),30%,99% (active),99.2% (active)
COc1ccc(CC/C(=N/O)c2ccccc2)cc1,0%,92% (active),97% (active),-3%,97% (active),96.9% (active),8%,94% (active),93.8% (active),-10%,74% (active),97% (active),1%,90% (active),98% (active),-9%,96% (active),96.9% (active)
O=[N+]([O-])/C(Br)=C\c1ccc([N+](=O)[O-])cc1,19%,99% (active),99.4% (active),4%,100% (active),96.8% (active),9%,100% (active),99.6% (active),17%,99% (active),92% (active),40%,99% (active),94.9% (active),54%,99% (active),99.5% (active)
Oc1ccc(-c2nnc(-c3ccccc3)nn2)cc1,-154%,-160%,56.4%,-48%,-53%,8.95%,-66%,-63%,-3.9%,-47%,-66%,-52.5%,-47%,-19%,58.5%,-121%,-147%,-9.85%
CSC1=NSC(c2ccccc2)=C(c2ccccc2)S1,7%,9%,7.95%,-15%,10%,-1.45%,-11%,0%,27.8%,33%,88% (active),62.5%,9%,43%,43.1%,5%,16%,10.2%
CS(=O)(=O)OCCN(CCOS(C)(=O)=O)c1ccc(C=Nc2ccc(-c3cnc(-c4ccc(Cl)cc4)s3)cc2)c(Cl)c1,1%,84% (active),90% (active),-3%,91% (active),95% (active),3%,90% (active),93.8% (active),-6%,90% (active),90.5% (active),3%,92% (active),92.3% (active),0%,89% (active),92.3% (active)
O=[N+]([O-])c1ccc(O)c(C2CCCCC2)c1,72% (active),98% (active),99.5% (active),67%,99% (active),99.2% (active),62%,99% (active),99.7% (active),64%,99% (active),99.5% (active),79% (active),98% (active),100% (active),87% (active),99% (active),99% (active)
S=c1[nH]nc(Nc2ccccc2Cl)s1,17%,3%,57.5%,-21%,-8%,32.4%,-4%,15%,79.8% (active),23%,22%,43.2%,1%,19%,57%,-7%,-8%,47.9%
Cc1ccc(C(=O)C(CCC#N)(CCC#N)CCC#N)cc1,-8%,-5%,-13.7%,-8%,-17%,-0.25%,-1%,-11%,8.85%,-15%,-3%,-6.25%,12%,15%,1.1%,4%,-6%,4.3%
O=C(NCc1ccc(F)cc1)c1ccc(C(=O)NCc2ccc(F)cc2)cc1,1%,-4%,-6.6%,-19%,21%,-4.05%,-13%,2%,-13.1%,2%,6%,58.4%,1%,7%,-6.9%,-8%,-20%,-10.1%
C/C(=N/NC(=S)N(C)C)c1ccccc1O,2%,13%,-28.2%,-34%,9%,86.3% (active),-43%,16%,52%,18%,3%,77.9% (active),-29%,21%,36.8%,-17%,28%,16.7%
COc1ccc(/C=C/C(C)=N/NC(=S)NCC(C)C)cc1,-9%,55%,15.8%,-12%,47%,45%,-2%,71% (active),75.2% (active),-17%,48%,18.4%,-6%,57%,88.8% (active),3%,61%,52.5%
CCN(CC)CCCNc1cccc2ccc(OC)nc12,1%,50%,73.8% (active),0%,24%,13%,-9%,60%,66%,-1%,33%,32.7%,2%,40%,51.8%,4%,28%,53.5%
COc1cc(NCc2ccc3nc(-c4ccccc4)c(N)nc3c2)cc(OC)c1OC,7%,-19%,-8.3%,-1%,-12%,-9.45%,-3%,7%,50%,5%,3%,16.6%,8%,-10%,37.2%,-16%,5%,70.3% (active)
O=S1(=O)c2ccccc2C(O)(c2ccccc2)c2cc3ccccc3n21 (stereo not given),9%,95% (active),95.8% (active),9%,96% (active),95.5% (active),12%,97% (active),94.2% (active),9%,95% (active),94.9% (active),5%,96% (active),94.3% (active),8%,95% (active),95.5% (active)
COc1cc2c(c(OC)c1OC)-c1ccc(=O)c(OC)cc1[C@@H](N)CC2,25%,22%,-5.6%,22%,16%,-26.4%,22%,21%,-12.5%,24%,32%,-15.4%,25%,19%,-5.1%,29%,26%,-49.5%
O=C(C(/C=N/C(=S)NCc1ccccc1)=C(/O)c1ccccc1)c1ccccc1,6%,86% (active),98.8% (active),-1%,69%,98% (active),3%,61%,98.2% (active),-9%,87% (active),97.7% (active),2%,97% (active),98.3% (active),12%,71% (active),98.7% (active)
O=C(O)CN1CCNCCN(CC(=O)O)CCNCC1,66%,94% (active),50.7%,59%,93% (active),76.1% (active),56%,94% (active),69.8%,25%,85% (active),54.8%,60%,95% (active),56.2%,66%,94% (active),56%
Nc1ccccc1CCc1ccccc1,0%,79% (active),96.9% (active),0%,74% (active),84.5% (active),2%,85% (active),41.8%,-1%,78% (active),67%,0%,74% (active),90.8% (active),28%,91% (active),85.7% (active)
